An excerpt weighted towards active compounds, which were near 1.3% of everything screened.
Rango-impB inh = prevents formation of the Rango-importin beta complex; Q14974; Rango CFP/YFP FRET sensor + importin beta, 45 min; Potency, µM (top dose mostly 92.2 µM), without a hit: at the highest dose inhibition of complex formation; hit rate 0.031% among 340,000;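 further: potency means the concentration at half of the fitted maximal effect; 0% = DMSO wells and 100% = buffer wells lacking importin beta; nearly all actives have a fitted effect of over 15% in size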
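Inhibition scored from the CFP 486 nm/YFP 530 nm FRET ratio 45 min after adding 0.125 microM importin beta to 50 nM Rango biosensor preincubated 5 min with compound (room temperature, PBS with DTT, Tween-20, BSA). No-importin wells as positive control.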
KCNH2 3.1 block = KCNH2 3.1 (human) potassium channel inhibition; AID 720553; hit rate 0.95% among 340,000; activity change, % (tested at about 1.8 µM); U2OS KCNH2 3.1, thallium flux FluxOr; hits give low values;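 active means maximum activity change below -70%; inconclusive means maximum activity change from -70% to -50%; inactive means maximum activity change above -50%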;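 further: thallium influx rate constant from kinetic fluorescence after stimulation buffer; on the % scale 0 is the no-effect control and ±100 the full control effect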
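Normalized rate constant (relative to positive and negative DMSO controls) derived from a 2 min kinetic fluorescence read after stimulation; U2OS cells expressing the 3.1 isoform via virus at 1.77 x 10^8 /mL.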
KCNH2 WT inh = blocks the wildtype human KCNH2 potassium channel; hit rate 0.37% among 340,000; U2OS, BacMam KCNH2, thallium flux FluxOr; hits give low values; Q12809; activity change, % at 1.84 µM;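 active means maximum activity change below -70%; inconclusive means maximum activity change between -70% and -50%; inactive means maximum activity change above -50%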; further: on the % scale 0 is the no-effect control and ±100 the full control effect
Target sequence (Q12809 whole entry, looked up): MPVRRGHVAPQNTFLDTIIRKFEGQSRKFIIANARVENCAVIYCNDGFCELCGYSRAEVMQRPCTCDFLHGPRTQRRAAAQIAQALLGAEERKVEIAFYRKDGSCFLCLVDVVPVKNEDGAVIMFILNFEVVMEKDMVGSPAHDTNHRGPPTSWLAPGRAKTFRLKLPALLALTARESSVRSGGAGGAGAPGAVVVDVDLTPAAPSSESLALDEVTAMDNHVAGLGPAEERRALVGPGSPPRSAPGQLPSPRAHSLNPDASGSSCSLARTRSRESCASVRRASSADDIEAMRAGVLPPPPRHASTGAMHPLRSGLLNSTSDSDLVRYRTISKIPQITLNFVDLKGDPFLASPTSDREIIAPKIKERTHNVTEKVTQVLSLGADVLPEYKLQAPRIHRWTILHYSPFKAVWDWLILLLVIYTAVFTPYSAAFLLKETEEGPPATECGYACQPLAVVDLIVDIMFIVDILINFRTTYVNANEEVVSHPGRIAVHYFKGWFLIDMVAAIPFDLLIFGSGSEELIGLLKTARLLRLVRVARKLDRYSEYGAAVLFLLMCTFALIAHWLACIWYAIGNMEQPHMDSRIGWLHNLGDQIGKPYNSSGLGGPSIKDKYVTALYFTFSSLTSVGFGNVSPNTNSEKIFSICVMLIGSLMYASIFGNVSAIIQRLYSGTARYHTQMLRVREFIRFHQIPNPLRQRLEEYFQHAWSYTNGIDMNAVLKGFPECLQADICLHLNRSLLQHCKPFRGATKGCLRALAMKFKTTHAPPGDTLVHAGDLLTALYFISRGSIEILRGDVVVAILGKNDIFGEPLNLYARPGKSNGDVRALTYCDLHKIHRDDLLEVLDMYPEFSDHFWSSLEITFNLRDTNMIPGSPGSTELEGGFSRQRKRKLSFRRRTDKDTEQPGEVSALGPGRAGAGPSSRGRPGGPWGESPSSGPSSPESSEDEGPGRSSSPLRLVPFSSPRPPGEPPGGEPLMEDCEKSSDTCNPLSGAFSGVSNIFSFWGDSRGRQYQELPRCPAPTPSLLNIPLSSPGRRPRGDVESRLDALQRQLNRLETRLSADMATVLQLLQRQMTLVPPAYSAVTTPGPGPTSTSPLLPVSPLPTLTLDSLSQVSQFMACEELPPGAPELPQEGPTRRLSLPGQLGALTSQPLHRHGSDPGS
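U2OS cells were transduced with wild-type KCNH2 virus (2.03 x 10^8 / mL) for 4 h at room temperature, then cultured overnight at 37 C. Thallium flux was read with FluxOr dye. Rate constants were normalized to DMSO controls.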
Rango release inh = inhibitors of RanGTP-induced Rango-importin beta complex dissociation | Biochemical FRET Rango-importin beta, RanGTP-induced dissociation | Potency, µM (highest dose often 46.1 µM), without a hit: at the highest dose activity change, negative = inhibition | hit rate 0.071% among 340,000 | AID 540253 | O95149+P62826; further: potency means the concentration at half of the fitted maximal effect; % of control where 0% means no effect; nearly all actives have a fitted effect of over 45% in size
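Compounds sat 5 min at room temperature with 0.1 uM Rango biosensor plus 0.25 uM importin beta, then FRET pre-read. RanGTP-RCC1 (0.6 uM Ran, 2mM GTP, 0.2 uM RCC1) added for 45 min, and the CFP/YFP post-read measured blocked complex dissociation.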
Active calls of the source: *; ? = inconclusive; / = no result shown. Unless noted, the call rests on the fitted dose curve.

SMILES | Rango-impB inh | KCNH2 3.1 block | KCNH2 WT inh | Rango release inh
Cc1ccc(NC(=O)COC(=O)C2CCC2)cc1S(=O)(=O)N1CCOCC1 | 0% | -21 | -3 | -8%
CCOC(=O)c1cn(CC#N)c2cc(F)c(F)cc2c1=O | -1% | -4 | -70* | 8%
O=C(NCCN1CCOCC1)c1cc(-c2cccs2)on1 | 2% | -172* | -11 | 5%
O=C(COC(=O)c1cc(Cl)cc(Cl)c1)NCc1ccco1 | -2% | -4 | 30 | 0%
Cc1ccc(C(OCC(O)CNCc2ccc(F)cc2)c2ccccc2)cc1 (centres undefined) | 7% | -106* | -79* | -3%
COc1cccc(C(=O)/C=C/Nc2ccc(S(=O)(=O)Nc3cnc4ccccc4n3)cc2)c1 | ? | -17 | 0 | ?
Cc1[nH]oc(=O)c1N=Nc1ccc2[nH]c(=O)[nH]c2c1 | 0% | -20 | -11 | 3%
Cc1cccc(CN2CCC(C(=O)Nc3cccc(-c4cccc(F)c4)c3)CC2)n1 | 3% | -94* | -74* | 8%
COC(=O)c1cc(S(=O)(=O)NCc2cccs2)c[nH]1 | -3% | 3 | -244* | ?
O=C(CNC(=S)N(CCCN1CCOCC1)Cc1cccs1)N1CCCCCC1 | 3% | -181* | -148* | -9%
C/C=C/c1ccc(OCC(O)CN(C)Cc2ccc(SC)cc2)c(OC)c1 (centres undefined) | -2% | -112* | ? | -2%
OCCC1CN(CC(c2ccccc2)c2ccccc2)CCN1C1CCCC1 (centres undefined) | 0% | -75* | 2 | 5%
O=C(CN1CCCC1)Nc1ccc(F)cc1 | -1% | 4 | -3 | -1%
S=C(NCCCN1CCOCC1)N1CCN(c2nc(-c3ccc(Cl)cc3)cs2)CC1 | 4% | -71* | -13 | -12%
CC1(C)Cc2c(sc3nnn(Cc4ccc(Cl)cc4)c(=O)c23)CO1 | 0% | -4 | -3 | 7%
Nc1nc(-c2ccccc2)nc2nonc12 | / | 12 | -5 | /
CCC(=O)Nc1ccc(-c2nn3c(C)nnc3s2)cc1C | 7% | -115* | -22 | -18%
CCOc1ccc(C(=O)N2CCN(c3cccc(C)c3C)CC2)cc1 | 2% | -74* | 10 | 10%
COc1ccc(CN2CCCC(C(=O)c3ccc(Cl)cc3)C2)cc1Cn1cccn1 (centres undefined) | 1% | -96* | -106* | -10%
Cc1cccc(-c2cc3nc(C)cc(N4CC(C)CC(C)C4)n3n2)c1 (centres undefined) | 0% | -120* | -2 | 10%
CCCCCC(=O)Nc1ccc(N2CCN(CC)CC2)c(Cl)c1 | 7% | -102* | 23 | 19%
CCC1NC(=S)NC(C)=C1C(=O)c1ccccc1 (centres undefined) | -1% | -116* | 2 | -5%
Cn1nnnc1SCSc1nnnn1C | 3% | 1 | 2 | -7%
Cc1ccc(N2C(=O)C3CCC(C)(C2=O)C3(C)C)cc1 (centres undefined) | 2% | -77* | -1 | 1%
NS(=O)(=O)c1ccc(NC(=O)COC(=O)c2ccc(S(=O)(=O)N3CCOCC3)cc2)cc1 | -1% | 6 | 1 | -23%
SMILES | Rango-impB inh | KCNH2 3.1 block | KCNH2 WT inh | Rango release inh
Cc1ccc(NC(=O)COC(=O)c2c[nH]c3ccccc23)cc1C | 8% | 0 | 0 | -5%
O=C(NCCc1ccccc1)c1ccc(-c2ccccc2C(F)(F)F)o1 | -1% | -214* | 1 | -12%
COc1ccc(N(CC(=O)N2CCN(Cc3ccccc3)CC2)S(C)(=O)=O)cc1OC | 5% | 33 | -12 | 16%
N/C(Cc1ccc([N+](=O)[O-])cc1)=N\OC(=O)C(c1ccccc1)c1ccccc1 | -2% | -82* | 3 | -7%
Cc1c(C=O)c2ccccc2n1CC(=O)NCc1ccc2c(c1)OCO2 | 0% | -390* | -3 | -4%
CCOc1ccc2c(c1)/C(=N/N1C(=O)c3ccccc3C1=O)C(=O)N2 | -1% | 7 | 5 | -27%
C[C@@H]1CN([C@@H](C)CO)C(=O)CCCn2nncc2CO[C@@H]1CN(C)S(=O)(=O)c1cccs1 | / | -16 | 7 | /
COc1ccccc1C(=O)Nc1ccnn1C1CCN(C)CC1 | -3% | 2 | 7 | -12%
COc1ccc(C(=O)N2CCN(C3CCCCC3)CC2)cc1OC | ? | -75* | -11 | -23%
CCCCN(C(=O)c1cccs1)C1CCS(=O)(=O)C1 (centres undefined) | -5% | -1 | 16 | 8%
CCCCNCC1C(Oc2ccc(Cl)cc2)C(=O)N1c1ccccc1C (centres undefined) | 3% | -94* | 5 | 55%
CCOc1ccc(C2C(C(=O)OC)=CN(C(C)c3ccccc3)C=C2C(=O)OC)cc1 (centres undefined) | ? | -7 | -7 | -24%
COc1cc2nc(N(CCCN(C)C)C(=O)c3ccc(C(=O)c4ccccc4)cc3)sc2cc1OC | 4% | 15 | 27 | -1%
C/C=C/c1ccc(OCC(O)CNCC(c2ccc(OC)cc2)N(C)C)c(OC)c1 (centres undefined) | -3% | -73* | -7 | -12%
Cc1cccc(C(=O)O)c1NC(=O)c1ccc(F)cc1 | -2% | 0 | -194* | 15%
N=c1n(CCN2CCCC2)c2ccccc2n1CC(O)c1ccco1 (centres undefined) | 1% | -18 | 22 | 5%
CN1C[C@@H]2C(c3ccccc3)C3(c4ccccc4)CC2(C3)[C@H]1c1ccccc1 (some centres undefined) | 0% | -43 | 6 | -4%
O=C(NCCCn1ccnc1)c1cc(Cl)cc(Cl)c1 | 0% | -3 | 27 | 9%
O=C(NCCO)/C(=C\c1cccc([N+](=O)[O-])c1)NC(=O)c1cccs1 | / | -1 | -5 | /
O=C(c1ccoc1)N1CCCC(CO)(CCCc2ccccc2)C1 (centres undefined) | 0% | -155* | -16 | -14%
CCOC(=O)N1CCN(S(=O)(=O)N2CCCC(C(=O)NCc3cc(Br)ccc3OC)C2)CC1 (centres undefined) | / | -12 | 18 | /
Oc1ccc(Br)cc1/C=N/n1c(-c2ccccc2)n[nH]c1=S | ? | 2 | -4 | ?
N#C/C(=C/c1cn(-c2ccccc2)nc1-c1cccc(OCc2ccc(F)cc2)c1)C(=O)NCCCn1ccnc1 | ? | -92* | -25 | 7%
CCOc1ccc(C(=O)Nc2ccc(NC(=O)c3ccco3)c(Cl)c2)cc1Cl | 0% | -72* | 2 | -3%
Cc1cccc(CSc2ncccc2C(=O)O)c1 | 7% | 5 | -87* | 3%

Bioassay records deposited in PubChem by National Center for Advancing Translational Sciences (NCATS).
